Measured values reported in PubChem BioAssay (NCI).
Several values for one entry are separate records, joined by “and”; a condition that tells them apart may be missing. Equal entries are not always repeated. About 83,000 compounds went through this panel and 20% of them were active in at least one assay; those are over-represented in the sample as a whole.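 In brief: 96-well plates, 48 h treatment, single concentration, percent growth endpoint.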 Activity calls are given as the source filed them. The calls were made as follows: active = growth percent below 10; inactive = the rest.

Each molecule was assayed on MDA-MB-468 breast (assay: NCI-60 one-dose screen, 48 h (100 = growth as untreated, 0 = no growth, -100 = all killed)). Conditions: 10 µM unless noted.
Cc1cc(N/N=C/c2nc(-c3ccccc3)oc2C)c2cc(Cl)ccc2n1 was tested, and the growth was -74.7% (active).
In the case of CN(C)c1ccc(NC(=O)c2ccc(/C=C/C(=O)c3ncc[nH]3)cc2)cc1, the growth is reported as 45.6% (inactive).
With O=C(Nc1ccc(-n2cc(-c3ccncc3)c(-c3ccc(Cl)c(O)c3)n2)cc1)c1cc(C(F)(F)F)cc(C(F)(F)F)c1 the growth was 71.9% (inactive).
For Cc1cc([N+](=O)[O-])c(C)cc1C(=O)O, the growth was 109% (inactive).
In the case of O=C(Nc1ccccc1[N+](=O)[O-])c1ccc(Cl)c(Cl)c1, the growth is reported as 65.7% (inactive).
Cc1ccc(Nc2ccc(Nc3ccc(C)cc3S(=O)(=O)O)c3c2C(=O)c2ccccc2C3=O)c(S(=O)(=O)O)c1 was tested, and the growth was 104% (inactive).
With CC(C)c1ccc(S(=O)(=O)NC(=O)NC2CCCC2)cc1 the growth was 96.2% (inactive).
For O=C1CCC23OC(C(O)c4ccccc4N12)C1C(Br)=NOC13 (stereo not given), the growth was 115% (inactive).
In the case of c1ccc2nc(Cn3cc[n+](Cc4ccc5ccccc5n4)c3)ccc2c1, the growth is reported as 1.53% (active).
In the case of O=C(NCCNc1nccc(-c2c(-c3cccc(O)c3)nc3sccn23)n1)c1ccc(N2CCOCC2)c(C(F)(F)F)c1, the growth is reported as 50.2% (inactive).
CC(C)CC1NC(C)(C)CO1 (stereo not given) was tested, and the growth was 108% (inactive).
With Clc1ncccc1Nc1ccc2nnc(-c3ccncc3)n2n1 the growth was 99.9% (inactive).
CCN(CC)c1ccc(/C=C\c2cc(C)c3cc(C)ccc3n2)cc1 was tested, and the growth was 1.26% (active).
In the case of COc1ccccc1N1CCN(C2=CC(=O)C(C)=C(C)C2=O)CC1, the growth is reported as 85.8% (inactive).
With Nc1nc(N)c2nc(CNc3ccc(C(=O)NC(CCC(=O)O)C(=O)O)cc3)cnc2n1 (stereo not given) the growth was 13.1% (inactive) and 12% (inactive).
For CC(NC(N)=S)c1ccccc1 (stereo not given), the growth was -11.5% (active).
In the case of CCOC(=O)c1cnn(CC(O)c2ccc(F)cc2)c1NC(=O)Nc1ccccc1F (stereo not given), the growth is reported as 85.8% (inactive).
CCCCC(CCCCCC(CCCC)C1NC(C)Cc2cc(OC)c(OC)cc21)C1NC(C)Cc2cc(OC)c(OC)cc21 (stereo not given) was tested, and the growth was -84.7% (active).
In the case of CCCCN(CCC)CCCCCCCCCCN1CCCc2ccccc21, the growth is reported as 65.6% (inactive).
With C=CCn1c(SCC(=O)Nc2ccc(C(=O)/C=C/c3ccc(Cl)cc3)cc2)nnc1-c1cc(-c2ccccc2)nc2ccccc12 the growth was 61.6% (inactive).
With COc1ccc(-c2cc(-c3cccnc3)nc(S(=O)(=O)CC(=O)Nc3ccc(C)cc3)c2C#N)cc1OC the growth was 96% (inactive).
With COc1c(Cl)c2c(c(OC)c1OC)-c1ccc(SC)c(=O)cc1[C@@H](NC(=O)OCC(F)(F)F)CC2 the growth was -15.5% (active).
With COc1ccc(-c2cc(-c3cc(OC)ccc3O)[nH]c(=O)c2C#N)cc1 the growth was 59.5% (inactive).
For COc1cc2nc(N3CCC[C@@H](NC4=CC(=O)c5ccccc5C4=O)C3)nc(N)c2cc1OC, the growth was -51.3% (active).
For O=C(CC(=O)c1cccc(Cl)c1)c1cccc(Cl)c1, the growth was 41.7% (inactive).
COC[C@@H](C)n1c(C2CCOCC2)nc2c1C1C=C(OC)C(c3c(C)noc3C)=CC1N=C2 (stereo not given in full) was tested, and the growth was 32.4% (inactive).
For Fc1ccc2c(c1)c(-c1nc(-c3c[nH]c4ncccc34)cs1)cn2CCCN1CCCCC1, the growth was 76.6% (inactive).
COc1ccc(/C(Cl)=N/N=C(\Cl)c2cc(OC)c(OC)c(OC)c2)cc1OC(C)=O was tested, and the growth was 95.5% (inactive).
For FCc1nc2nc(Cl)c(Cl)nc2[nH]1, the growth was 93.2% (inactive).
With Cc1cc(=O)oc2cc(O)cc(O)c12 the growth was 103% (inactive).
For C#CCOC(=O)[C@@H]1CCCN1CC#C, the growth was 75.4% (inactive).
With ClC1=C(Cl)C(Cl)=C(Cl)C1=C/C=C/c1ccccc1 the growth was -50.3% (active).
In the case of Cc1nn(CC(=O)O)c2c1C(=O)CC(C)(C)C2, the growth is reported as 106% (inactive).
In the case of Nc1ncc(-c2cnn(C3CCNCC3)c2)cc1-c1nc2cc(Cl)ccc2o1, the growth is reported as -94.3% (active).
Cc1cc(-c2ccc(N=Nc3c(C)nn(-c4ccc(S(=O)(=O)O)cc4)c3O)c(C)c2)ccc1N=Nc1ccc(O)c(C(=O)O)c1 was tested, and the growth was 113% (inactive).
CCC(CCCN(CC)CCc1ccccc1)OC(=O)c1cc(OC)c(OC)c(OC)c1 (stereo not given) was tested, and the growth was 93.1% (inactive).
For Oc1ccccc1/C=N/Nc1ccc2ccccc2n1, the growth was 15.1% (inactive).
For Cc1nonc1-c1ccc2c(c1)OCO2, the growth was 111% (inactive) and 93.8% (inactive).
For CCN(CC)S(=O)(=O)c1ccc(OC)c(NC(=O)c2[nH]c(C)c3c2CCCCC3=O)c1, the growth was 10.7% (inactive).
In the case of O=C(O)c1ccc(Nc2ncc3c(n2)-c2ccc(Cl)cc2C(c2c(F)cccc2F)=NC3)cc1, the growth is reported as 35% (inactive).
